Measured values as given in PubChem BioAssay (EPA / NIEHS).
Some compounds were tested as several samples or in several runs, with calls that do not always agree. Active and inactive are the calls of the source. Rule for the calls: active = hit-call score of the fitted dose curve at least 0.9, where 1 is the maximum; inactive = score below 0.9.

read-out: Monocyte Chemoattractant Protein-1 (MCP1), CCL2 (gene 6347); experiment: BSK_3C_MCP1: BioMAP Diversity Plus: 3C Assay for Monocyte Chemoattractant Protein-1 (MCP1) Biomarker Activity (AID 2283017); conditions: primary human endothelial cells (HUVEC); actives raise or lower the signal
Description: BSK_3C is a cell-based, multiplexed-readout assay that uses umbilical vein endothelium, a human vascular primary cell, with measurements taken at 24 hours after chemical dosing in a 96-well plate.BSK_3C_MCP1 is an assay component measured in the BSK_3C assay. It measures MCP-1 antibody related to regulation of gene expression using ELISA technology.Data from the assay component BSK_3C_MCP1 was analyzed into 1 assay endpoint. This assay endpoint, BSK_3C_MCP1, was analyzed with bidirectional fitting relative to DMSO as the negative control and baseline of activity. Using a type of binding reporter, gain or loss-of-signal activity can be used to understand changes in the signaling as they relate to the gene CCL2. Furthermore, this assay endpoint can be referred to as a primary readout, because this assay has produced multiple assay endpoints where this one serves a signaling function. To generalize the intended target to other relatable targets, this assay endpoint is annotated to the cytokine intended target family, where the subfamily is chemotactic factor.
The levels of cell surface (or secreted, indicated by the prefix "s") biomarker endpoints were measured by ELISA. Overt cytotoxicity to cells in confluent adherent cultures (all systems other than the BT system) was assessed by measuring total protein levels using sulforhodamine B (SRB) staining in parallel cultures at the time of biomarker measurements, indicated as SRB endpoints. For proliferation assays for adherent cell types, individual cell types are cultured at sub-confluence and relative cell numbers quantified by SRB staining at time points optimized for each system (48 h: 3C and CASM3C systems; 72 h: BT and HDF3CGF systems; 96 h: SAg system). SRB was performed by staining cells with 0.1% SRB after fixation with 10% TCA and reading wells at 560 nm.Viability and proliferation of PBMC (T cells) was quantified by Alamar Blue reduction for the SAg and BT systems. For PBMC viability (referred to as PBMC Cytotoxicity within the assay endpoint names), cells were plated (75,000/well in a 96-well plate) and then chemical samples added for 1 h before addition of activators, SEB and TSST-1 (20 ng/mL final concentration each). Cells were incubated for 90 h. Then, Alamar Blue (20 uL/well) (Invitrogen, Cat DAL1100) was added for 6 h, and the plates were read with a fluorescence microplate reader at 546/580 nm (excitation/emission). For PBMC proliferation, cells were plated and activated as above but incubated for only 16 h prior to addition of Alamar Blue. Plates were read after 6 h.

SMILES	outcome	AC50
Nc1nc(N)nc(-c2ccccc2)n1	inactive	
CC(C)C(=O)OCCc1ccccc1	inactive	
CC(C)c1cccc(C(C)C)c1N	inactive	
Nc1cccc(N)n1	inactive	
CCCCCCCCCCCC(=O)N(C)CC(=O)O	inactive	
CC(c1cc(C(C)(C)C)cc(C(C)(C)C)c1O)c1cc(C(C)(C)C)cc(C(C)(C)C)c1O	inactive	
C[N+](C)(C)CCCNS(=O)(=O)C(F)(F)C(F)(F)C(F)(F)C(F)(F)C(F)(F)C(F)(F)C(F)(F)C(F)(F)F	inactive	30 µM (active)
C=CC(=O)NC(C)(C)C	inactive	
CCCCCCC=O	inactive	
CCc1cccc(C)c1N(C(=O)CS(=O)(=O)O)C(C)COC (stereo not given)	inactive	
CCCCCCCCCCCC(C)=O		31.3 µM (active)
Nc1ccc(C(=O)O)cc1	inactive	
c1ccc2sc(SSN3CCOCC3)nc2c1		14.2 µM (active)
CCOC(=O)C1=NN(c2ccc(Cl)cc2Cl)C(C)(C(=O)OCC)C1 (stereo not given)	inactive	
CC1(C)CC(O)CC(C)(C)N1[O]	inactive	
CC1=CC=C(C(C)C)CC1	inactive	
Oc1ccccc1Cc1ccccc1O	inactive	1.72 µM (active)
CCNc1nc(NC(C)(C)C)nc(OC)n1	inactive	
C=CC(=O)OCCCCCCCC(C)C	inactive	

SMILES	outcome	AC50
C=CC(=O)OCCCCCCOC(=O)C=C		20 µM (active)
CCOC(=O)C1=NOC(c2ccccc2)(c2ccccc2)C1	inactive	
CCCCCC1=CCCC1=O	inactive	
CC(CCC(=O)O)(c1ccc(O)cc1)c1ccc(O)cc1	inactive	
CC/C=C\C/C=C\C/C=C\CCCCCCCC(=O)OC		31.7 µM (active)
CCCC(C)C(=O)OCC (stereo not given)	inactive	
Fc1ccc(Br)cc1	inactive	
C=C(C)C(=O)OCCCCCCCCCCCC	inactive	
C=CC(=O)NCOCCCC	inactive	
CCOC(=O)/C=C\C(=O)OCC	inactive	
CCN1CN(CC)CN(CC)C1	inactive	
COC(OC)(C(=O)c1ccccc1)c1ccccc1	inactive	
O=C1CCCCCCCCCCCN1	inactive	
O=C(O)C(F)(F)C(F)(F)C(F)(F)C(F)(F)C(=O)O	inactive	
Clc1cc(Cl)c(Cl)c(Cl)c1Cl	inactive	
CC(C)[N+](C)(CCOC(=O)C1c2ccccc2Oc2ccccc21)C(C)C	inactive	
Cc1c(O)cccc1O	inactive	
CC/C=C\CCOC(=O)c1ccccc1O		29.7 µM (active)
CC(Cl)COP(=O)(OCC(C)Cl)OCC(C)Cl (stereo not given)	inactive	
